# Vaccinia stage – blocks a specific stage of Vaccinia orthopoxvirus infection. Vaccinia-infected cells, mCherry/Venus stage reporter fluorescence; hits give low values. activity change (mCherry), % (test concentration not listed). 89,000 compounds, 0.01% hits; in the data active = activity change below about -37%, passing the limit was not always enough; tested in A549 cells
# A number is an active result; i = inactive. Many of the other results were omitted from the sample, so hits are more common in it than they were.
SMILES,Vaccinia stage
CC(=O)N(C[C@H]1N[C@H](CO)[C@@H]1c1ccc(-c2cccc(F)c2)cc1)C1CCCC1,i
COc1ccccc1CNC(=O)C[C@H]1CC[C@H]2[C@@H](COC[C@H](O)CN2C(=O)Nc2ccccc2)O1,i
CCS(=O)(=O)N[C@H]1C=C[C@@H](CC(=O)NCc2ccc(F)cc2)O[C@H]1CO,i
C[C@H]1CN([C@@H](C)CO)C(=O)c2cccc(NC(=O)Nc3ccc(C(F)(F)F)cc3)c2O[C@@H]1CN(C)Cc1ccncc1,i
C[C@@H]1CN([C@@H](C)CO)S(=O)(=O)c2ccc(C#Cc3ccncc3)cc2O[C@H]1CN(C)S(=O)(=O)c1ccc(F)cc1,i
C[C@@H]1CN([C@@H](C)CO)S(=O)(=O)c2ccc(-c3cccc(C#N)c3)cc2O[C@H]1CN(C)Cc1cccc(F)c1,i
C[C@@H]1CN([C@H](C)CO)C(=O)c2cccc(NC(=O)Nc3ccc(C(F)(F)F)cc3)c2O[C@@H]1CN(C)Cc1ccc(C(=O)Nc2ccccc2N)cc1,i
COCC#Cc1cnc2c(c1)C(=O)N([C@@H](C)CO)C[C@H](C)[C@H](CN(C)C(=O)c1cccc(F)c1)O2,i
CNC[C@@H]1Oc2ccc(NC(=O)Nc3c(C)noc3C)cc2C(=O)N([C@@H](C)CO)C[C@H]1C,i
CCC(=O)N1C[C@@H](O)COC[C@H]2O[C@H](CC(=O)N3CCCCC3)CC[C@@H]21,i
CO[C@@H]1CN(C)C(=O)c2cc(NS(C)(=O)=O)ccc2OC[C@H](C)N(Cc2ccccc2)C[C@@H]1C,i
C[C@H](CO)N1C[C@H](C)[C@H](CN(C)S(=O)(=O)c2cccs2)Oc2ncc(-c3ccc(F)cc3)cc2C1=O,i
CN(C)C(=O)c1ccc(-c2ccc3c(c2)[C@H]2[C@H](CCN2C(=O)c2ccccc2)[C@H](CO)N3)cc1,i
COc1cccc(C(=O)N2C[C@H]3[C@@H](c4ccccc42)[C@@H](CO)N3C(=O)c2ccccc2)c1,i
COCCNC(=O)[C@H]1[C@H](CO)[C@H]2Cn3c(ccc(-c4ccccc4OC)c3=O)[C@H]2N1C(=O)C1CCC1,i
CC(=O)N1[C@H](CN(C(=O)c2ccccc2)C(C)C)[C@@H](c2ccccc2)[C@@H]1CO,i
O=C(C[C@H]1C=C[C@H](NC(=O)CN2CCOCC2)[C@H](CO)O1)NCCc1ccncc1,i
CO[C@@H]1CN(C)C(=O)c2ccc(NS(=O)(=O)c3ccccc3Cl)cc2OC[C@H](C)NC[C@@H]1C,i
CN(C)C(=O)c1ccc(-c2ccc3c(c2)[C@H]2[C@H](CCN2Cc2ccc4c(c2)OCO4)[C@@H](CO)N3)cc1,i
COc1ccc2c3c(n(C)c2c1)[C@H](CO)N(C(=O)Cc1ccccn1)CC31CCN(C)CC1,i
CN(C)CC(=O)N[C@@H]1C=C[C@H](CC(=O)O)O[C@H]1CO,i
CCCNC(=O)c1cc2c(c(-c3cccc(-c4cccc(F)c4)c3)n1)[C@H](CCO)N([S@@](=O)C(C)(C)C)C2,-46
C[C@@H]1CN([C@H](C)CO)C(=O)c2cc(N(C)C)ccc2O[C@@H](C)CCCCO[C@@H]1CN(C)C(=O)c1ccccc1,i
COCC(=O)N1C[C@@H](C)[C@H](OC)CN(C)C(=O)c2ccc(NC(=O)c3ccccc3)cc2OC[C@@H]1C,i
COc1cccc(NC(=O)C[C@@H]2CC[C@@H]3[C@H](COc4ccc(NC(=O)c5ccccc5F)cc4C(=O)N3C)O2)c1,i
SMILES,Vaccinia stage
CO[C@@H]1CN(C)C(=O)c2ccc(NC(=O)c3ccc(F)cc3)cc2OC[C@H](C)N(C(=O)c2ccc(F)cc2)C[C@H]1C,i
CCCC(=O)Nc1ccc2c(c1)OC[C@H](C)N(C(C)=O)C[C@H](C)[C@@H](OC)CN(C)C2=O,i
C[C@@H]1CN([C@@H](C)CO)C(=O)c2cccc(NS(C)(=O)=O)c2O[C@H]1CN(C)Cc1ccc(C(=O)Nc2ccccc2N)cc1,i
O=C(Nc1ccc2c(c1)[C@H]1C[C@@H](CC(=O)N3CCCCC3)O[C@H](CO)[C@H]1O2)NC1CCCC1,i
Cc1noc(C)c1S(=O)(=O)Nc1ccc2c(c1)CC(=O)N([C@@H](C)CO)C[C@H](C)[C@H](CN(C)Cc1ccncc1)O2,i
COc1ccc(S(=O)(=O)Nc2ccc3c(c2)C(=O)N([C@@H](C)CO)C[C@@H](C)[C@H](CN(C)C(=O)Cc2ccccc2)OCCCC[C@H](C)O3)cc1,i
COCC#Cc1ccc2c(c1)O[C@@H](CN(C)CC1CCOCC1)[C@@H](C)CN([C@@H](C)CO)S2(=O)=O,i
CC(C)(C)S(=O)N1Cc2cc(C(=O)NCc3ccc4c(c3)OCO4)nc(-c3cccc(-c4cccc(F)c4)c3)c2[C@@H]1CCO (some centres undefined),i
C[C@H]1CN([C@@H](C)CO)C(=O)c2cccc(NC(=O)Nc3cccc4ccccc34)c2O[C@@H]1CN(C)S(C)(=O)=O,i
CC(=O)N[C@H]1CC[C@@H](CCNC(=O)C2CCCCC2)O[C@@H]1CO,i
O=C(Cc1ccccn1)NCC[C@H]1CC[C@H](NC(=O)Nc2ccccc2)[C@H](CO)O1,i
C[C@H](CO)N1C[C@H](C)[C@H](CN(C)CC2CC2)Oc2c(NC(=O)c3nc4ccccc4s3)cccc2C1=O,i
Cc1ccc(S(=O)(=O)N(C)C[C@H]2Oc3cc(C#Cc4ccncc4)ccc3S(=O)(=O)N([C@@H](C)CO)C[C@H]2C)cc1,-46
O=C(N[C@H]1C=C[C@@H](CC(=O)N2CCc3ccccc3C2)O[C@@H]1CO)C1CCC1,i
O=C(C[C@@H]1CC[C@H]2[C@@H](COC[C@@H](O)CN2C(=O)Nc2cccc(Cl)c2)O1)N1CCCCC1,i
COc1ccc(NC(=O)N[C@H]2CC[C@@H](CCNC(=O)CCN3CCCCC3)O[C@@H]2CO)cc1,i
CN1[C@@H]2Cn3c(ccc(C4=CCCC4)c3=O)[C@H]1[C@@H](C(=O)N1CCOCC1)[C@@H]2CO,i
CO[C@H]1CN(C)C(=O)c2ccc(NS(C)(=O)=O)cc2OC[C@@H](C)N(C(=O)NC(C)C)C[C@@H]1C,i
Cc1noc(C)c1S(=O)(=O)Nc1ccc2c(c1)C(=O)N([C@H](C)CO)C[C@@H](C)[C@@H](CN(C)C(=O)Nc1ccc(F)cc1)OCCCC[C@@H](C)O2,i
C[C@@H]1CCCCO[C@@H](CN(C)S(=O)(=O)c2cn(C)cn2)[C@@H](C)CN([C@@H](C)CO)C(=O)c2cc(NS(=O)(=O)c3ccc(Cl)cc3)ccc2O1,i
CCNC(=O)c1cc2c(c(-c3cccc(-c4cccc(F)c4)c3)n1)[C@@H](CCO)N([S@](=O)C(C)(C)C)C2,i
O=C(C[C@H]1CC[C@H](NC(=O)c2ccc3c(c2)OCO3)[C@@H](CO)O1)NCc1ccc(Cl)cc1,i
C[C@@H]1CN([C@@H](C)CO)C(=O)Cc2cc(NC(=O)c3ccncc3)ccc2O[C@H]1CN(C)Cc1ccc2c(c1)OCO2,i
CCCNC(=O)C[C@@H]1CC[C@H]2[C@@H](COC[C@H](O)CN2C(=O)CC)O1,i
C[C@@H]1CCCCO[C@H](CN(C)Cc2ccncc2)[C@H](C)CN([C@H](C)CO)C(=O)c2cc(NS(=O)(=O)c3ccc(F)cc3)ccc2O1,i
CCCN1C[C@H](C)[C@H](OC)CN(C)C(=O)c2cc(NC(=O)Nc3c(C)noc3C)ccc2OC[C@@H]1C,i

# Bioassay records: PubChem BioAssay, Broad Institute
